From PubChem BioAssay AID1671190 (National Center for Advancing Translational Sciences (NCATS), 2021)
About 6,100 (1.1%) of roughly 580,000 compounds were called active. About 15% were inconclusive and are not listed. This is one part of a sample in which actives are shown more often than they occur. A number with no mark means an inactive call. Calls come from the whole dose curve; as a rule, active = well fitted inhibition curve with a large enough effect; inconclusive = small, poorly fitted or top-dose-only effect, or another doubt; inactive = no such curve, though single readings can be large or run the other way.

Each compound was assayed against Polyunsaturated fatty acid lipoxygenase ALOX12 (Homo sapiens) (UniProt P18054) (assay: Primary qHTS assay for inhibitors of human arachidonate 12S-lipoxygenase (ALOX12): Round 2). Conditions: purified 12hLO, xylenol orange hydroperoxide absorbance; series mostly up to 108 µM; activity change, negative = inhibition: at the top concentration.
In short: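 Purified human 12hLO at 150 nM in 25 mM Hepes, 0.01% Triton X-100, pH 7.0, preincubated 15 min at room temperature with compound. Reaction started with 40 uM arachidonic acid, 30 min at room temperature. Hydroperoxide measured by Fe-xylenol orange, 573/405 nm absorbance ratio.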
% is set by controls: 0 for no effect and ±100 for the full control effect; potency is the fitted concentration of half-maximal effect.

Polyunsaturated fatty acid lipoxygenase ALOX12 (Homo sapiens), sequence (P18054 whole entry, looked up): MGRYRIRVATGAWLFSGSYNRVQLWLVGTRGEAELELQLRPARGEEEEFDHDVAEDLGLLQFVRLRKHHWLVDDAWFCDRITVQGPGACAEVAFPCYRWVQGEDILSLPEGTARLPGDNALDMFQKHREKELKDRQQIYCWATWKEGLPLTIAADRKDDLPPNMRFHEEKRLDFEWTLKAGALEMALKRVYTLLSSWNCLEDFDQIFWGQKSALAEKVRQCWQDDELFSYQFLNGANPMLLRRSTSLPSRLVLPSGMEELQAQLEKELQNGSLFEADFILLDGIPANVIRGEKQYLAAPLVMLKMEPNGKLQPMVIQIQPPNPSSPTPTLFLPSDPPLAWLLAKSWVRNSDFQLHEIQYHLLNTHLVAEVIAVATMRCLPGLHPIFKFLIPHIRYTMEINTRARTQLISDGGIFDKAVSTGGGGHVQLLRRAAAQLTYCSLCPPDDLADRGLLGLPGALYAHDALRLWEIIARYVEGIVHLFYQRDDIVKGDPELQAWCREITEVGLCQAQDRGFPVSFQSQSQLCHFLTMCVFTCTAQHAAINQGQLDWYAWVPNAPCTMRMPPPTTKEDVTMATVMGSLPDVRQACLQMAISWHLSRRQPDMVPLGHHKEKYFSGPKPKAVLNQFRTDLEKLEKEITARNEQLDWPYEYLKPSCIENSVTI

Row | Structure (SMILES) | activity change, negative = inhibition | Potency
1 | CCCCOCCCNC(=O)c1cccc(C#N)c1 | 8.27% | –
2 | CC(=O)OC1C2COC(O2)C(OC(C)=O)C1OC(C)=O (stereo not drawn) | -25.1% | –
3 | CCCCc1nc2sc(C(=O)OCC)c(N)c2c2c1COC(C)(C)C2 | 10.5% | –
4 | COc1ccc(NC(=O)CN(C)C(=O)c2nc(-c3ccccc3)oc2C)cc1 | -28.5% | –
5 | O=C(c1ccco1)N1CCN=C1SCc1cccc(Cl)c1 | -7.97% | –
6 | COC(=O)C(NC(C)=O)(Nc1nc2c(s1)CCCC2)C(F)(F)F (stereo not drawn) | – | 17.8 µM (active)
7 | COc1ccc(Cc2nnc(SCc3nc4ccccc4c(=O)[nH]3)n2CC(C)C)cc1 | 5.98% | –
8 | COc1ccccc1-c1cc(NC(C)=O)c2ncc(-c3ccc(F)cc3)n2c1 | – | 44.7 µM (active)
9 | COc1cc(C2/C(=C(\O)c3ccc4c(c3)CC(C)O4)C(=O)C(=O)N2Cc2ccco2)ccc1O (stereo not drawn) | -13.7% | –
10 | CS(=O)(=O)c1ccc(-c2csc(NC3CCCCC3)n2)cc1 | -2.88% | –
11 | O=C1Nc2ccc(-c3ccc(Cl)cc3)cc2C(=O)N2CC[C@H](NC(=O)N3CCOCC3)[C@@H]12 | -2.01% | –
12 | CCCCc1cc(C[C@H]2CNCC[C@H]2CC(=O)N(CC)CC)no1 | 15.8% [at 176 µM] | –
13 | CC(C)c1ccc(/C=N/NC(=O)c2cc(C3CC3)nc3ccccc23)cc1 | -1.68% | –
14 | O=C(NC(c1ccc(-c2ccccc2)cc1)c1cnccn1)C1CCN(CCOc2ccc(Cl)cc2Cl)CC1 (stereo not drawn) | – | 44.7 µM (active)
15 | O=C(CN(Cc1ccccc1)C(=O)c1ccc2c(c1)OCCO2)NCc1ccc2c(c1)OCO2 | -24.4% | –
16 | O=C(O)c1cc(-c2ccc3ccccc3n2)nc2ccc3ccccc3c12 | 2.92% | –
17 | O=C(Nc1cccnc1)c1cc(-c2ccc(F)cc2)nc2ccccc12 | -4.09% | –
18 | CCOC(=O)Cn1c2c(c(-c3ccccc3OC)cc1=O)CCCC2 | 17.6% | –
19 | CCOc1ccc(-c2nc(CN3CCN(C(=O)Nc4ccccc4OC)CC3)c(C)o2)cc1 | -12% | –
20 | CC(c1ccc(S(N)(=O)=O)cc1)N(C)C(=O)CCc1ncc(-c2ccc(Cl)cc2)o1 (stereo not drawn) | -1.85% | –
21 | Cc1oc2cc([N+](=O)[O-])c(O)c([N+](=O)[O-])c2c1C(=O)c1ccc(Br)cc1 | – | 28.2 µM (active)
22 | CCc1nnsc1C(=O)N(C)Cc1c(F)cccc1Cl | 34% | –
23 | CCOC(=O)c1c(NC(=O)c2ccc(S(=O)(=O)N3CCCC(C)C3)cc2)sc2c1CCN(C(C)C)C2 (stereo not drawn) | -18.9% | –

Row | Structure (SMILES) | activity change, negative = inhibition | Potency
24 | CCCC1CCC(c2ccc(-c3ccc(CC)cn3)cc2F)CC1 (stereo not drawn) | 2.03% | –
25 | Cc1nc(C)c(-c2csc(NCCc3ccccc3)n2)s1 | – | 5.01 µM (active)
26 | O=C(NCc1coc(-c2cccs2)n1)C1CCCN(C(=O)c2ccc(F)cc2)C1 (stereo not drawn) | -2.26% | –
27 | CC(CCc1ccccc1)NC(=O)C1CC=CCC1 (stereo not drawn) | 4.29% | –
28 | O=C(CSc1nnc(-c2ccc(Cl)cc2)o1)N1CCC(c2ccccc2)=N1 | -7.14% | –
29 | Cc1nn2c(c1-c1ccccc1-c1ccccc1)N(C(=O)CN1CCOCC1)CCC2 | -29.2% [at 176 µM] | –
30 | COc1cccc(CN2CCCN(Cc3ccncc3)C(c3ccccc3)CC(=O)NCC2)c1OC (stereo not drawn) | 67.7% | –
31 | CO[C@@H]1COCC[C@H]1NC(=O)CCCc1nc(-c2ccccc2C)no1 | 25% | –
32 | CC(C)(C)c1ccc(C(=O)NN=C2CCCCC2)cc1 | 48.6% | –
33 | Cc1ccc(NC(=S)NC(=O)c2ccc(-c3ccccc3)cc2)c(C)c1 | – | 17.8 µM (active)
34 | CN(C)S(=O)(=O)c1cccc(-c2nn(-c3ccccc3)cc2/C=C2\SC(=S)N(CC(=O)O)C2=O)c1 | – | 39.8 µM (active)
35 | Cc1ccc(C(=O)Nc2ccc3c(N4CCCCC4)ncnc3c2)s1 | 0.475% | –
36 | CCN(CC)S(=O)(=O)c1ccc2c(c1)c(=O)n(CC(=O)N1CCCCCC1)c(=O)n2C | 3.26% | –
37 | Cc1nc(-c2cccnc2)sc1CCNS(=O)(=O)c1cccs1 | -2.94% | –
38 | O=C(COc1ccc(Cl)cc1Cl)NCCCNC(=O)c1cnccn1 | 0.217% | –
39 | CCn1ccnc1CN(C)Cc1cccc(OCC(O)CN(C)C2CCCCC2)c1 (stereo not drawn) | 82.8% | –
40 | Fc1ccc(N/N=C/c2cccc(/C=N/Nc3ccc(F)cc3F)c2)c(F)c1 | 58.7% | –
41 | C[C@H](NC(=O)Cc1n[nH]c(=O)c2ccccc12)C(=O)N1CCN(c2ccccc2)CC1 | -1.08% | –
42 | C=CCNC(=S)N(CC)CC | 24.5% | –
43 | Cc1cccc(Oc2c(C(F)(F)F)oc3cc(OCC(=O)OCCC(C)C)ccc3c2=O)c1 | 11.5% | –
44 | COc1cccc(CN2CCC(C(=O)NC(c3ccc4c(c3)OCO4)c3ccccn3)CC2)c1 (stereo not drawn) | -2.37% | –
45 | COc1ccc(-c2noc(-c3cc4cc(Cl)ccc4oc3=O)n2)cc1OC | -21.2% | –
46 | Cc1ccc(C(N)=O)c(OCc2coc(-c3ccccc3)n2)c1 | -0.951% | –

Row | Structure (SMILES) | activity change, negative = inhibition | Potency
47 | COC(=O)C1CCN(c2nc3ccccc3nc2C(C#N)C(=O)NC2CCCC2)CC1 (stereo not drawn) | -2.98% | –
48 | NC(=O)C1CCN(C(=O)c2ccc3c(=O)n(Cc4cccc(Br)c4)c(=S)[nH]c3c2)CC1 | – | 44.7 µM (active)
49 | COc1ccc(/C=C2/C(=O)OCc3cc(OC)c(OC)cc32)c(OC)c1 | -14.4% | –
50 | CCOc1ccccc1OCCN | -30.9% | –
51 | Cc1onc(-c2ccccc2)c1C(=O)NNC(=S)NC(=O)c1ccc(F)cc1 | – | 39.8 µM (active)
52 | CC1=C[C@@H](CNCC(C)C)[C@H](C(C)C)C[C@H]1Cc1nc2c(C)cccc2[nH]1 | 14.2% [at 176 µM] | –
53 | Oc1ccc(O)c([S+]2CCCC(C3CCCCC3)C2)c1 (stereo not drawn) | – | 17.8 µM (active)
54 | C[C@@H](NC(=O)COc1ccccc1)c1c(-c2ccc(F)cc2)noc1C(=O)O | 10.6% [at 176 µM] | –
55 | CC(C)NC(=S)NN=C1CCCCCCCCCCC1 | – | 35.5 µM (active)
56 | O=C(/C=C(O)/C=C/c1ccc(O)cc1)/C=C/c1ccc(O)cc1 | – | 28.2 µM (active)
57 | O=C(c1ccc2c(c1)OCO2)N1CCC2(C1)C(=O)Nc1ccccc12 (stereo not drawn) | 5.73% [at 6.33 µM] | –
58 | CN(CC1CCOC1)C(=O)Nc1cc(F)c(F)c(F)c1 (stereo not drawn) | 6.34% | –
59 | S=c1[nH]nc(CSCc2ccc(Cl)cc2Cl)n1-c1ccccc1 | – | 28.2 µM (active)
60 | CCOC(=O)c1c(NC(=O)C2(C)Cc3ccccc3C(=O)O2)sc2c1CCCC2 (stereo not drawn) | -14.7% | –
61 | O=C(c1ccccc1F)N1CCC(c2nn(-c3ccc(Cl)cc3)c(=O)[nH]2)CC1 | – | 31.6 µM (active)
62 | O=C(COC(=O)/C=C/c1ccc(Cl)cc1)NC1CCS(=O)(=O)C1 (stereo not drawn) | -5.54% | –
63 | O=C(O)c1ccc2nc[nH]c2c1 | – | inactive
64 | CCc1nnsc1C(=O)N(C)CCOc1ccccc1 | -7.12% | –
65 | Cc1ccc(-n2nnc(C(=O)NCC(C)C)c2C)cc1Cl | -28.3% | –
66 | Cc1ccc(-c2c3c(=O)n(C)c(=O)n(C)c3c3n2C(C)(C)COC3c2ccc(C)cc2O)cc1 (stereo not drawn) | – | 6.31 µM (active)
67 | NS(=O)(=O)c1ccc2nc(NC(=O)COc3ccccc3)sc2c1 | 2.54% | –
68 | Cc1cc2c(cn1)C(=O)c1ccccc1-2 | -6.61% | –
